# BAZ2B block – inhibitors of human BAZ2B bromodomain; AlphaScreen BAZ2B-H3K14Ac peptide displacement; AID 504333; Potency, µM (doses to about 114 µM), for the others: at the top dose activity change, negative = inhibition, actives largely listed as inhibitors; actives 4.4% (n = 360,000); further: on the % scale 0 is the no-effect control and ±100 the full control effect; nearly all actives have a fitted effect of over 60% in size
#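 AlphaScreen displacement: compounds (up to 110uM) incubated 30 min at room temperature with a preformed 50 nM BAZ2B/50 nM biotinylated H3K14Ac peptide complex in PBS pH 7.4 with Tween-20. Donor and acceptor beads at 10 ug/mL final added, 20 min light-protected before reading.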
# G9a inh – blocks human histone lysine methyltransferase G9a; actives 8.8% (n = 350,000); AID 504332; Potency, µM (doses to about 102 µM), for the others: at the highest dose activity, negative = inhibition, actives largely listed as inhibitors; Q96KQ7; G9a H3K9 monomethylation, AlphaScreen, 2 h; further: on the % scale 0 is the no-effect control and ±100 the full control effect; nearly all actives have a fitted effect of over 75% in size
# Target sequence (Q96KQ7 913-1193 limits assumed): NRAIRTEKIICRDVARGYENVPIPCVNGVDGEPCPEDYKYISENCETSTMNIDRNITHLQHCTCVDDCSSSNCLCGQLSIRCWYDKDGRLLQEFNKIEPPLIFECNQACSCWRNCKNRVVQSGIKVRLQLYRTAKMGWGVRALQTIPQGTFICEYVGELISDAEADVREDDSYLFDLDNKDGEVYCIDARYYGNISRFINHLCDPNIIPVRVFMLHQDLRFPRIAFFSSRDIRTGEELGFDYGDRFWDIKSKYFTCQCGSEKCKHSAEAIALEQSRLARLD
#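 Chemiluminescent proximity detection of H3K9 monomethylation, read after 10 min bead incubation in the dark. Reaction: 20 nM G9a, 500 nM biotin-H3K9 peptide, 20 uM SAM cofactor, 2 h, room temperature, following 15 min enzyme-compound preincubation.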
# HP1b binding inh – blocks HP1-beta chromodomain binding to methylated histone tails; P83916; Potency, µM (top dose mostly 114 µM), without a hit: top-dose activity change, negative = inhibition, hits mostly inhibitors; actives 0.56% (n = 390,000); AlphaScreen HP1-beta / biotin-H3K9me3 peptide binding; further: nearly all actives have a fitted effect of over 70% in size
# Target sequence (P83916 whole entry, looked up): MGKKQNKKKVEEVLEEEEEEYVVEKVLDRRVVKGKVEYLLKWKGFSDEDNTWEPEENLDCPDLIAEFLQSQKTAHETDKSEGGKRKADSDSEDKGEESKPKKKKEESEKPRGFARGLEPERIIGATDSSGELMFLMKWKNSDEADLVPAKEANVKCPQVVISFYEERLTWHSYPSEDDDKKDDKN
#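 Compound inhibition of the preformed complex between 50 nM HP1-beta and 50 nM biotinylated H3K9me3 peptide was read by AlphaScreen. Buffer was PBS pH 7.4 with 0.01% Tween-20. Incubations ran 30 min at room temperature, with 10 ug/mL donor/acceptor beads.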
# L3MBTL1 block – inhibitors of human L3MBTL1; Potency, µM (titrated, usually from 57.1 µM), for the others: at the highest dose activity, negative = inhibition, actives largely listed as inhibitors; AlphaScreen L3MBTL1–H3K9me1 peptide binding; actives 0.66% (n = 230,000); further: on the % scale 0 is the no-effect control and ±100 the full control effect; nearly all actives have a fitted effect of over 60% in size
#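 Read-out is AlphaScreen signal from streptavidin donor and nickel chelate acceptor beads (10 ug/mL final each) bridging L3MBTL1 (50 nM) and biotinylated K9-monomethylated H3(1-15) peptide (75 nM), after 30 min compound exposure at room temperature.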
# GLS inh – glutaminase GLS (human) inhibition; O94925; GLS enzymatic activity, qHTS titration; Potency, µM (titrated, usually from 45.5 µM), inactives show at the top dose activity change, negative = inhibition, hits mostly inhibitors; actives 0.21% (n = 410,000); further: on the % scale 0 is the no-effect control and ±100 the full control effect
#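 hKGA in 45 mM KH2PO4 pH 8.2, 0.02% Tween-20 with pin-transferred compounds; 1 mM L-glutamine (stock) plus glutamate oxidase/HRP/Amplex Red coupling added. Fluorescence read initially and after 30 min at RT.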
# JMJD2A Tudor inh – inhibitors of human JMJD2A Tudor domain; O75164; AlphaScreen JMJD2A-Tudor / H3K4me3 peptide binding; Potency, µM (highest dose often 114 µM), without a hit: at the top dose activity change, negative = inhibition, most hits filed as inhibitors; actives 4.4% (n = 390,000); AID 504339; further: on the % scale 0 is the no-effect control and ±100 the full control effect; nearly all actives have a fitted effect of over 50% in size
# * hit, by the source's call; ? = inconclusive; · = not tested or not shown; [ ] = remark or other dose. An excerpt weighted towards active compounds, which were near 10% of everything screened. The call rests on the fitted dose curve; in most records, active means well fitted curve in the direction sought with a large enough effect; inconclusive means small, poorly fitted or top-dose-only effect, or another doubt; inactive means no such curve, though single readings can be large; an effect the other way counts as inactive or inconclusive. Potency means the concentration at half of the fitted maximal effect.
SMILES,BAZ2B block,G9a inh,HP1b binding inh,L3MBTL1 block,GLS inh,JMJD2A Tudor inh
CCC(/C=C1\Sc2ccc(OC)cc2N1CCO)=C\c1sc2ccc(OC)cc2[n+]1CCO,13µM*,11µM*,40µM*,?,16%,22µM*
COC(=O)/C(=N/Nc1ccccc1C)N1CCCc2ccccc21,-12%,35µM*,12%,0%,30%,-16%
OC(c1ccc(Cl)cc1)c1nccc2ccccc12 (stereo not given),-38%,40µM*,21%,2%,-1%,-27%
CC(=O)N[C@@H]1C(O[C@H]2O[C@H](C(=O)O)C(O)[C@H](O)[C@H]2O)[C@H](O)[C@@H](CO)O[C@H]1O[C@@H]1C(C(=O)O)O[C@@H](O[C@H]2[C@H](O)[C@@H](CO)OC(O)[C@@H]2NC(C)=O)[C@H](O)[C@H]1O (stereo not given in full),·,-44%[12.7 µM],·,·,5%,·
C#CCOCCOCCOCCNc1nc(N2CCN(C(=O)[C@H](CCCCN)n3cc([C@@H](N)CO)nn3)CC2)nc(N2CCN(C(=O)[C@H](CCCCN)n3cc([C@@H](N)CC(C)C)nn3)CC2)n1,·,·,22%,1%,3%,56µM*
S=c1[nH]nc(COc2ccccc2)n1/N=C/c1ccccn1,13%,?,-13%,4%,14%,4µM*
CCN(CC)S(=O)(=O)c1cc([N+](=O)[O-])ccc1NNC(=O)Nc1ccc(F)cc1,-37%,?,-3%,·,·,?
O=C(O)c1ccc(/C=N/n2cc(-c3ccccc3)[nH]c2=S)cc1,-13%,·,41%,11%,?,2.8µM*
CCn1ncc(/C=C2/SC(=S)NC2=O)c1C,-33%,50µM*,21%,-2%,17%,-8%
CCCC(=O)NC(=S)Nc1cccc(NC(=O)c2ccccc2Cl)c1,-6%,-14%[59 µM],31%,3%,5%,?
Cc1cc(SC#N)cc(C)c1NC(=O)CCl,-3%,?,59%,-12%,1%,-7%
COc1ccc(-c2[nH]c(-c3cccc(OC)c3)nc2SCC(=O)Nc2ccc3c(c2)OCO3)cc1,?,10µM*,?,·,-13%,?
O=C1c2ccccc2C(=O)N1c1cccc(O)c1,·,·,24%,·,·,-13%
COc1ccc(NS(=O)(=O)c2ccccc2C(=O)O)cc1,·,·,·,·,·,-11%
COc1cc(OC)c(OC)cc1CN1CCN(S(=O)(=O)c2ccc(NC(C)=O)cc2)CC1,50µM*,·,?,5%,-13%,1µM*
COc1cc(/C=N/N2CCN(C3c4ccccc4-c4ccccc43)CC2)cc(OC)c1OC,-39%,50µM*,?,-1%,-3%,?
CSc1ccc(CCNC(=O)c2cc3c(-c4ccccc4F)nn(C)c3s2)cc1,-6%,-5%[59 µM],9%,·,-8%,-28%
COc1ccc(CCNC(=O)CCc2cn(Cc3ccc(C)cc3)c3ccccc23)c(OC)c1OC,?,?,10%,·,7%,?
Cc1cccc(OCC(=O)Nc2ccc3oc(=O)ccc3c2)c1C,-12%,50µM*,30%,·,-16%,-1%
Cc1ccc(/C=N/NC(=O)c2cccnc2)o1,-18%,-4%,39%,·,-4%,-16%
N#Cc1cc([N+](=O)[O-])cnc1N(CCO)CCO,-2%,7.1µM*,26%,2%,0%,-6%
COc1ccc(Cl)cc1NC(=O)NCCc1c(C)nn(C)c1C,-2%,-2%[12.7 µM],31%,·,-4%,14%
COc1ccc(N2CCN(C(=O)CN=C3NS(=O)(=O)C(c4ccc(C)cc4)=C3C)CC2)cc1,-8%,40µM*,-4%,-14%,6%,-24%
COc1ccc(-n2c(CN3CCN(c4ccccc4)CC3)nc3ccc([N+](=O)[O-])cc3c2=O)c(OC)c1,-38%,40µM*,?,·,7%,?
CC(=O)NN1C(=O)/C(=C/c2ccc(C(C)C)cc2)SC1=S,45µM*,-21%[59 µM],?,-15%,-15%,-35%
SMILES,BAZ2B block,G9a inh,HP1b binding inh,L3MBTL1 block,GLS inh,JMJD2A Tudor inh
CN(C)c1ccc(C=c2c3cc(O)ccc3n3c2cc(-c2ccccc2)[n+]3C)cc1,·,·,50µM*,·,-10%,25µM*
Cc1cc2ncc(S(C)(=O)=O)c(N)n2n1,-7%,2%,4%,6%,3%,13µM*
CCOc1ccc(/C=C(\C#N)C(=O)Nc2sc3c(c2C(=O)OC)C(C(=O)OC)CC3)cc1OC (stereo not given),50µM*,1.4µM*,?,·,-20%,56µM*
CCc1ccc(Nc2nnc(-n3nc(C)cc3C)c3ccccc23)cc1,45%,35%[59 µM],121%,·,20%,2%
CCOc1ccc(/C=N/NC(=O)c2ccncc2)cc1OC,·,·,·,·,15%,·
O=C(CC1C(=O)NCCN1Cc1ccc(F)cc1)NCCN1CCCc2ccccc21 (stereo not given),79µM*,·,-9%,-6%,26%,?
O=C(Nc1cccc(N2CCCC2)c1)c1cccs1,?,3.2µM*,?,-15%,2%,?
CN(C)c1ccc(CN(Cc2ccco2)C(=O)COc2ccc(F)cc2)cc1,28µM*,16µM*,?,·,0%,45µM*
CNC(=O)c1ccc(Nc2nc(-c3ccccc3)nc3ccccc23)cc1,3%,50µM*,8%,·,33%,-13%
CCc1ccc(NC(=O)N2CCN(c3nnc(C)c4c(C)n(-c5ccc(Cl)cc5)nc34)CC2)cc1,-35%,18%[59 µM],43%,·,4%,-22%
O=[N+]([O-])c1ccc(Cl)c2c1C1C=CCC1C(c1ccccn1)N2 (stereo not given),45µM*,20µM*,?,?,-2%,40µM*
CCOc1cc(CNc2ccc(O)cc2)ccc1OCc1ccc(Cl)cc1,-33%,?,?,·,14%,-36%
N#Cc1c(N)sc2c1CCCCCC2,?,18µM*,?,-12%,-4%,?
COc1ccc(CNc2ccnc(-c3ccccc3Cl)n2)c(OC)c1,·,5%[0.501 µM],·,·,·,·
Cc1ccc(-c2noc(C3CCCN(C(=O)c4ccc(Cl)cc4)C3)n2)o1 (stereo not given),?,?,19%,·,-9%,-20%

# Screening data deposited in PubChem BioAssay by National Center for Advancing Translational Sciences (NCATS).
